Source: PubChem BioAssay AID449739 (Vanderbilt High Throughput Screening Facility, 2010)
Screen size: about 100,000 compounds; about 4,200 (4.2%) were called active.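 How the source made its calls: active means single-dose well whose peak fluorescence ratio is a statistical outlier from its plate by either plate-standardised score or position-corrected B-score; inactive means the rest.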 Many of the other results were omitted from the sample, so actives are more common in it than they were.

molecular target: Voltage-dependent T-type calcium channel subunit alpha-1H (Homo sapiens) (UniProt O95180); assay: Cav3.2 calcium influx blockers – cell-based, Fluo-4 calcium fluorescence, FDSS, MLSMR library, primary screen (AID 449739); details: Cav3.2-expressing cells, at 10 µM, stronger effect = lower value
Sequence (O95180 whole entry, looked up): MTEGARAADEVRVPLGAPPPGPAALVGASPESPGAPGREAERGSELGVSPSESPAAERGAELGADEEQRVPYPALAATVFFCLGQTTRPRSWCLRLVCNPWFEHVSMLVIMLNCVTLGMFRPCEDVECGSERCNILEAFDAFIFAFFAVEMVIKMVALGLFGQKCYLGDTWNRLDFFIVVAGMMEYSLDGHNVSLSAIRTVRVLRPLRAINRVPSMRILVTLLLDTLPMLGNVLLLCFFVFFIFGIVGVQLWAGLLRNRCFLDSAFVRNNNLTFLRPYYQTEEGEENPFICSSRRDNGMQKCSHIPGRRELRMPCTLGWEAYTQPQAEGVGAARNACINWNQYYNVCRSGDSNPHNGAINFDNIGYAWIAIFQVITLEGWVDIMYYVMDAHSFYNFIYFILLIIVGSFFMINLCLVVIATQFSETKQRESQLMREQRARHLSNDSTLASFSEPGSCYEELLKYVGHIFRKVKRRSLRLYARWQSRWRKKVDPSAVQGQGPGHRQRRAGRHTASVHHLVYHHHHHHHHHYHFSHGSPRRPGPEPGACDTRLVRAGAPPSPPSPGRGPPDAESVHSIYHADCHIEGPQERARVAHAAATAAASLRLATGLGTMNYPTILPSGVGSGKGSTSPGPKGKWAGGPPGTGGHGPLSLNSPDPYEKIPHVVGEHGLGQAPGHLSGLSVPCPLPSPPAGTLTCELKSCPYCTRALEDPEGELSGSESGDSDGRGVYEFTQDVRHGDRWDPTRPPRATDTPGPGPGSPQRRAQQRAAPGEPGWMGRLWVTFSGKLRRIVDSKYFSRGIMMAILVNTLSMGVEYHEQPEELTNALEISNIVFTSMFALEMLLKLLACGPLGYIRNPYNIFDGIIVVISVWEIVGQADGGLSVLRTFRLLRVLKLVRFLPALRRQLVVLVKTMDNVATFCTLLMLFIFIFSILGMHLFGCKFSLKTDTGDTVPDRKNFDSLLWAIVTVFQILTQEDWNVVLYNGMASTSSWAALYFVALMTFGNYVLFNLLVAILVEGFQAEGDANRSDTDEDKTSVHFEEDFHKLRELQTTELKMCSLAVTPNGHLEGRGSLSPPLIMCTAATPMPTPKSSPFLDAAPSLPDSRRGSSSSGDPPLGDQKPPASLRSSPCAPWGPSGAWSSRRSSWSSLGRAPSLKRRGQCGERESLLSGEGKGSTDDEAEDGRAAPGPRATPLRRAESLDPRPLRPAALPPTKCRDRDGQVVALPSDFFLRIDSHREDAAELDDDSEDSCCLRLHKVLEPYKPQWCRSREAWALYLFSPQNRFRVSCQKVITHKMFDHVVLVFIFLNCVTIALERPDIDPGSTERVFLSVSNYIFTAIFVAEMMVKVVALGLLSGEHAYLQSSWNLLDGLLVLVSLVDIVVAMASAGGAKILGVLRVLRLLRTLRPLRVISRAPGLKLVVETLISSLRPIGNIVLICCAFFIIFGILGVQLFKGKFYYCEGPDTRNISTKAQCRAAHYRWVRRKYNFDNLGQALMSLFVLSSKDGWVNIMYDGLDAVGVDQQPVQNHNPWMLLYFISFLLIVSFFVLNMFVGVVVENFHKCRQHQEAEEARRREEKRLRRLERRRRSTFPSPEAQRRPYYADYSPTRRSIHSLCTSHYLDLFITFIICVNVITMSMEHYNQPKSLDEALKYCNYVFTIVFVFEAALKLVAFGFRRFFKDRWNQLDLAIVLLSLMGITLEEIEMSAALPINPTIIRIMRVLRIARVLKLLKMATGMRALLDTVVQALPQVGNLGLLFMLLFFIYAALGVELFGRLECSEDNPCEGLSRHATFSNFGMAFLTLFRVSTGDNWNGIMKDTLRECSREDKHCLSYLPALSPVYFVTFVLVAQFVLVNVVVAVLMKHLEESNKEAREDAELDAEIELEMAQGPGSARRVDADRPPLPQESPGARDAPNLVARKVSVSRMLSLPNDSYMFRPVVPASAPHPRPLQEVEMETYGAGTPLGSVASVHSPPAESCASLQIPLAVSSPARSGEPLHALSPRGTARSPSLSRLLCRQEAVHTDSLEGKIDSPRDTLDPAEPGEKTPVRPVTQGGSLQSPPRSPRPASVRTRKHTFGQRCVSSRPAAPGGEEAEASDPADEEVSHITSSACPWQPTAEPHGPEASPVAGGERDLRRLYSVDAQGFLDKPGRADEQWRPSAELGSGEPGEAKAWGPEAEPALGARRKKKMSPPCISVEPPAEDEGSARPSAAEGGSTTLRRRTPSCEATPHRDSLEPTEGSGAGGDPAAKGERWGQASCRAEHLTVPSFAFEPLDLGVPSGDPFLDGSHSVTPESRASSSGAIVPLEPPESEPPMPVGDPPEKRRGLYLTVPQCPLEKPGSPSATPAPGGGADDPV

B-score, inactive:
CCCCC(=O)N/N=C(\C)CC(=O)Nc1cc(Cl)ccc1OC -2.17
COc1ccccc1N(C)S(=O)(=O)c1ccc(C(=O)N2CCC(C(N)=O)CC2)cc1 -0.0467
Cc1cccc(OCc2nnc(SCc3nc4cc(C(F)(F)F)ccc4c(=O)[nH]3)o2)c1 -1.8
O=c1cc(-c2ccccc2)[nH]c2cc(F)ccc12 -1.92
CC(C)C(=O)N1CCC2(CC1)Oc1ccc(F)cc1C(=O)C21CC(c2ccccc2)=NO1 (stereo unspecified) -0.517
CCn1cc(C(=O)NCC2COc3ccccc3O2)c2cc(OC)c(OC)cc2c1=O (stereo unspecified) -0.122
CC(C)C(c1nnnn1C1CCCC1)N1CCN(c2ccccc2F)CC1 (stereo unspecified) -2.85
CCc1nnc(SCc2cccc(F)c2)nc1CC -2.53
C/C=C\C=C\C(=O)N1CC2(CC(c3cccc(NC(=O)/C(C)=C\C)c3)=NO2)C[C@H]1C(N)=O (stereo partly specified) 0.133
CCCOc1ccc(NC(=O)C2CCCNC2=O)cc1 (stereo unspecified) -0.159
CCC(=O)Nc1cccc(C2=NOC3(C2)C[C@@H](C(N)=O)N(C(=O)c2cc([N+](=O)[O-])cc([N+](=O)[O-])c2C)C3)c1 (stereo partly specified) 0.296
CCO[C@H]1OC(C(=O)NCc2ccccc2)=C[C@@H](c2coc3ccccc3c2=O)[C@@H]1CCCO 0.119
O=C(NCN1CCN(CCO)CC1)c1cnccn1 0.423
Cc1cccc(NC(=O)C2CC(=O)OC23CCCC3)c1 (stereo unspecified) 2.01
COc1ccc(-c2n[nH]c(C)c2-c2ccc(OC)c(OC)c2)c(O)c1 -1.02
CN1/C(=c2/s/c(=C3/C(=O)N(c4ccccc4)NC3=Nc3ccccc3)n(C)c2=O)C(C)(C)c2ccccc21 -2.19
COc1ccccc1NC(=O)CSc1nnc(-c2ccoc2C)n1CCc1ccccc1 -2.79
O=C(Nc1ccc2c(c1)OCCO2)c1ccc(Cl)c(S(=O)(=O)N2CCCCC2)c1 -1.46
C=C1CCN([C@@H](Cc2ccccc2)C(=O)N2CCOCC2)S(=O)(=O)c2ccccc21 0.119
Cc1ccc(C(=O)NC2CCN(C(=O)N3CCOCC3)CC2)cc1 1.24
O=C(Nc1ccccc1)c1cccnc1Nc1ccccc1 0.697
COCCn1c(-c2ccc(OC)c(OC)c2)nc2ccccc21 0.414
CNC(=O)CSc1nnc(CCc2ccccc2)n1-c1ccccc1 -0.00574
O=C(c1cccc(F)c1)N1CCN(c2ccc([N+](=O)[O-])c(N3CCCCC3)c2)CC1 -2.45
NC(=O)C1=C[C@@H](c2ccc3c(c2)OCO3)C[C@@H](OCCCCO)O1 0.476
O=C(COC(=O)c1ccccc1NC(=O)c1ccco1)Nc1ccc2c(c1)OC(F)(F)O2 -1.68
Cc1nn(-c2ccccn2)c2c1C(c1ccncc1)C1=C(CC(C)(C)CC1=O)N2 (stereo unspecified) 0.727
CC(C)(C)NS(=O)(=O)CC12CCC(CC1=O)C2(C)C (stereo unspecified) 0.0444
Cn1c(=O)c2c(ncn2CC(=O)N2CCN(c3ccccc3)CC2)n(C)c1=O 0.538
COc1ccccc1CNC(=O)c1ccc(SC)cc1OC -2.74
CCOc1ccc2nc(NCCNS(=O)(=O)c3ccccc3)c(C#N)cc2c1 0.364
CCCSc1nc2c(c(=O)[nH]c(=O)n2C)n1CCc1ccccc1 -0.0804
CCCCn1c(CN2CCN(CCO)CC2)nc2ccccc21 1.86
Cc1cc2c(c(=O)n1Cc1ccco1)C(c1ccccc1)C(C#N)=C(N)O2 (stereo unspecified) 0.691
O=C(CSc1ncnc2c1cnn2CCc1ccccc1)Nc1ccc(F)cc1 0.0976
COC(=O)c1sccc1N/N=C(\C)c1ccc(F)c(Cl)c1 -0.109
COC(=O)CCCC1=CC2=C(c3ccccc3)C(=O)C(C)(OC(=O)C3CCCC3)C(=O)C2=CN1c1ccc(OC)cc1 (stereo unspecified) 0.00545
CCOc1c2ccc(C(=O)NCc3ccc(OC(F)(F)F)cc3)cc2nn1C -1.9
Cc1c(CCO)c(=O)[nH]n1C(=O)c1c(F)cccc1F 0.442
C/C(=N/NC(=O)c1ccc(NC(=O)c2ccc(F)cc2)cc1)c1ccccc1 0.425
O=C(Cn1nnc(-c2ccc(CN3CCOCC3)cc2)n1)NC1CCCCC1 -0.444
Cc1cc(C)cc(OCc2nnc(SCC(=O)Nc3ccccc3)o2)c1 0.346
COc1ccc(OCC(=O)NN2Cc3ccccc3C2=N)cc1 0.0596

B-score, active:
O=C(NCC(=O)N(Cc1cccs1)C(C(=O)NC1CCCCC1)c1ccco1)c1cccs1 (stereo unspecified) -6.73
O=C(Nc1ccn(Cc2ccccc2F)n1)c1ccc(COc2ccc(Cl)cc2Cl)o1 -5.79
COc1cccc(/C=N/NC(=O)c2cccc([N+](=O)[O-])c2)c1OS(=O)(=O)c1ccc(C)cc1 -6.01
O=C(Nc1ncc2c(n1)-c1ccccc1OC2)c1ccc(Cl)cc1 -4.5
CSc1ccc(S(=O)(=O)Nc2cccc(F)c2)cc1 -4.09
CCOc1ccc(N(CC(=O)OC)S(=O)(=O)c2c(C)noc2C)cc1 -5.9
Cc1nc2c(C(=O)NCc3ccc4c(c3)OCO4)c[nH]n2c(=O)c1Cc1ccccc1F -5.22
C/C(=N\NS(=O)(=O)c1ccc(Br)cc1)c1cccs1 -5.02
N#CC1=C(N)Oc2c(sc3ccccc23)C1c1ccco1 (stereo unspecified) -4.64
Fc1ccc(CSc2nnc(-c3cc4c(s3)-c3ccccc3CC4)o2)cc1 -3.39
Cc1ccc2cc(CCNC(=O)c3c(-c4ccccc4Cl)noc3C)c(=O)[nH]c2c1 -4.54
O=C(NCc1ccccc1)[C@H]1C[C@@H]1[C@H](NP(=O)(c1ccccc1)c1ccccc1)c1ccccc1 -4.19
COc1ccc(C(=O)CSc2nnc(COc3ccccc3)n2Cc2ccco2)cc1 -4.51
